CBX7 inh – blocks human CBX7 binding to H3K27me3 peptide; O95931; AlphaScreen His6-CBX7 / biotin-H3K27me3 peptide binding; active compounds read low; normalised signal (fraction of DMSO) (test concentration not listed); actives 1.1% (n = 66,000); AID 1224903; in the data active = normalised signal below about 0.5
Target sequence (O95931 whole entry, looked up): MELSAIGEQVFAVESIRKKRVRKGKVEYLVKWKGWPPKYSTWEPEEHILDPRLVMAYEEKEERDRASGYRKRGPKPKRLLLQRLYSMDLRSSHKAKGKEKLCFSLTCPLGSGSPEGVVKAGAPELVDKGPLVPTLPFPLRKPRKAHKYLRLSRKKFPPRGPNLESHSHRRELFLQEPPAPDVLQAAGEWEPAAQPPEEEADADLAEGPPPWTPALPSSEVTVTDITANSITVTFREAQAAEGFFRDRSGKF
An asterisk follows results filed as active; ! = a repeat was not active. The entries come from a sample that favours hits as a whole.

SMILES | CBX7 inh
CCn1c(COc2ccc(C(C)(C)C)cc2)nc2ccccc21 | 0.68
Cc1c(-c2ccccc2)nc2sc3c(c2c1N)CCCCC3 | 0.99
COc1ccc(NC(=O)c2c[nH]n3c(=O)cc(C4CCN(C(=O)OC(C)(C)C)CC4)nc23)cc1OC | 0.89
Cc1ccc2c(c1)C(c1ccc(F)cc1)N(C(=O)CCCc1ccccc1)CC(=O)N2 (stereo unspecified) | 1
CN(Cc1ccccc1)S(=O)(=O)c1ccc(C(=O)Nc2nc(-c3ccccn3)cs2)cc1 | 0.94
COc1ccccc1Nc1nc(C)nc2sc(C)c(C)c12 | 1
COc1ccc(-c2nnn(CC(=O)NCCc3ccccc3)n2)cc1OC | 1.1
Cc1nc(C)c(-c2csc(Nc3ccccc3)n2)s1 | 0.48*
CCCn1cnc2cc(NCc3cccc(Br)c3)ccc21 | 0.33*
O=C(O)c1ccc(Nc2nc(-c3ccccc3)cs2)cc1 | 0.86
CCN(CCNC(=O)Cn1ncc2ccsc2c1=O)c1ccccc1 | 1
Fc1ccc(-c2cc(-c3ccccc3)nc3ncnn23)cc1 | 1
O=C(c1ccc2c(c1)N(Cc1ccccc1)C(=O)CS2=O)N1CCc2ccccc2C1 (stereo unspecified) | 1
O=C(CN1CCCC1)Nc1c2c(nc3c1CCC3)CCC2 | 0.27*
COc1ccc(-n2ccnc2SCC(=O)Nc2cc(Cl)ccc2OC)cc1 | 1.1
Cc1ccccc1-c1nc(CS(=O)(=O)CC(=O)N2CCN(Cc3ccccc3)CC2)c(C)o1 | 0.69
C=CCN(CC=C)S(=O)(=O)c1ccc(C(=O)Nc2nnc(COC)o2)cc1 | 0.069*
COc1ccc(NC(=O)CCc2c(C)nc3cc(-c4cccc(F)c4)nn3c2C)cc1 | 0.98
CCc1ccc(-c2nc(CN3CCCC(C(=O)NCCc4ccc(C)cc4)C3)c(C)o2)cc1 (stereo unspecified) | 0.91
Cc1ccc2nc(-c3ccccn3)c(Nc3ccccc3C)n2c1 | 0.0067*
Cc1ccc(NC2c3ncccc3C(=O)N2Cc2ccc(F)cc2)cc1C (stereo unspecified) | 0.79
CCCc1cc(C(=O)Nc2c(C)nn(Cc3ccc(Cl)cc3)c2C)no1 | 1
Cc1ccccc1CN1C(=O)c2ccccc2Sc2ccc(C(=O)NC3CCCCC3C)cc21 (stereo unspecified) | 0.95
COc1ccc(CN2C(=O)c3cccnc3C2Nc2cc(Cl)ccc2C)cc1 (stereo unspecified) | 0.91
O=C1c2cccnc2C(Nc2ccc(F)c(Cl)c2)N1Cc1ccc(F)cc1 (stereo unspecified) | 0.81
SMILES | CBX7 inh
COc1ccc(-c2noc(-c3cc(-c4ccccc4)nc4ccccc34)n2)cc1 | 1.2
Cc1c(CCNC(=O)c2ccc(Cl)cc2)c2ccccc2n1Cc1ccccc1 | 0.91
O=C(O)c1cccc(Nc2nc(-c3ccncc3)cs2)c1 | 0.97
CCOC(=O)c1cnc2c(OC)cccc2c1N1CCN(c2ccccc2F)CC1 | 0.43*
COc1ccc(Nc2c(-c3ccccn3)nc3ccc(C)cn23)cc1 | 0.06*
O=C(c1ccc2c(c1)N(Cc1ccc(F)cc1)CCS2)N1CCN(c2ccccc2)CC1 | 0.76
Cc1sc2ncn(CC(=O)Nc3ccccc3Cl)c(=O)c2c1C | 1
Cc1ccc(-c2csc(NC(=O)c3cccc(Oc4ccccc4)c3)n2)cc1 | 1.1
Cc1oc(-c2cccc(Cl)c2)nc1CN1CCC(C(=O)N2CCCC2)CC1 | 1.4
CC1NC(=O)NC1CCCCCC(=O)OCC(=O)c1ccccc1 (stereo unspecified) | 0.16*
O=C(Nc1ccccc1-c1nc2ccccc2[nH]1)c1ccc(Oc2ccccc2)cc1 | 1
COc1ccc(C2=NN(CCC(=O)NC(C)(C)C)C(=O)CC2)cc1 | 1
O=C(CN1C(=O)CSc2ccc(S(=O)(=O)N3CCCCC3)cc21)NCc1cccs1 | 1
CCCCN(CC)S(=O)(=O)c1ccc(C(=O)Nc2nc(-c3ccncc3)cs2)cc1 | 1
COc1ccc(CCNc2oc(COc3ccc(Cl)cc3)nc2C#N)cc1OC | 0.95
COCCNC(=O)c1c[nH]c2ccc(S(=O)(=O)N(C)c3ccc(Cl)cc3F)cc2c1=O | 0.94
CC(C)N(CCNC(=O)C1CCC(=O)N1Cc1ccccc1Cl)Cc1ccccc1 (stereo unspecified) | 1.1
COc1ccc(CCNc2oc(COc3ccc(Br)cc3)nc2C#N)cc1 | 0.86
CC1CCN(Cc2cc(Cl)c(O)c3ncccc23)CC1 | 0.0029*

Screening results: PubChem, Bradner/Qi Labs at DFCI
